From PMC9838217, “Structure of SALL4 zinc finger domain reveals link between AT-rich DNA binding and Okihiro syndrome” come the findings set out here.

Positions count from the first letter of the chain named.

The first assay concerns the target T1, SALL4 ZFC4 WT (HT-SELEX) (Mus musculus, UniProt Q8BX22 870-940).
T1 sequence: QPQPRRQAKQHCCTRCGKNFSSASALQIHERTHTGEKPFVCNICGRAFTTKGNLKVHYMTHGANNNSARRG
Put plainly: HT-SELEX; high values mean tight binding. The following applies: protein: recombinant; vector His6-GST; dsDNA, one strand shown. An outline of the steps:
(§1)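 Recombinant mouse SALL4 zinc finger cluster 4 (residues 870–940, 1 µg), purified, was mixed with library DNA (1.5 µg in the first cycle, 200 ng thereafter) in 100 µl of buffer containing 10 mM Tris–HCl pH 7.5, 50 mM NaCl, poly(dI-dC) and DTT, and left for 10 min at room temperature. Complexes were captured on Ni2+ beads, washed, amplified by PCR and reselected for up to 6 cycles in triplicate, after which MiSeq sequencing and a 6-mer scan followed. Binding signal is the read fraction of each canonical k-mer, given as fold change relative to the starting random library.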
For ATTTCC, the binding signal was found to be 1.33 ± 0.0842 fold-change vs cycle 0.

Regarding ATGTCG, the binding signal was 0.521 ± 0.0491 fold-change vs cycle 0.

For the sequence AGGATC, the binding signal worked out at 0.876 ± 0.0353 fold-change vs cycle 0.

With AGGAAG, the binding signal came out at 0.939 ± 0.0254 fold-change vs cycle 0.

As for TAAGCA, the binding signal was 1.282 ± 0.00819 fold-change vs cycle 0.

Take AGATTA: the binding signal amounted to 2.21 ± 0.147 fold-change vs cycle 0.

As to AAGCGT, the binding signal came to 0.524 ± 0.0507 fold-change vs cycle 0.

For GTCACA, the binding signal was 0.677 ± 0.0487 fold-change vs cycle 0.

In the case of AAACAT, the binding signal came out at 1.93 ± 0.14 fold-change vs cycle 0.

As for GGCTAA, the binding signal stood at 0.523 ± 0.0366 fold-change vs cycle 0.

Take ATCGGG: the binding signal stood at 0.397 ± 0.0233 fold-change vs cycle 0.

CTTCCA: the binding signal came out at 0.834 ± 0.0174 fold-change vs cycle 0.

As for ACAATA, the binding signal is 2.09 ± 0.146 fold-change vs cycle 0.

Regarding AGATGA, the binding signal came to 1.49 ± 0.0331 fold-change vs cycle 0.

Turning to GTGGGA, the binding signal worked out at 0.413 ± 0.0385 fold-change vs cycle 0.

Take ATCAGC: the binding signal stood at 0.664 ± 0.0167 fold-change vs cycle 0.

ATATTC: the binding signal came to 2.62 ± 0.255 fold-change vs cycle 0.

For CGAAAC, the binding signal is 0.59 ± 0.0153 fold-change vs cycle 0.

On to CTTATA, for which the binding signal was 2.43 ± 0.156 fold-change vs cycle 0.

Take CGAATC: the binding signal worked out at 0.662 ± 0.00887 fold-change vs cycle 0.

Consider GAGTAA, for which the binding signal is 1.45 ± 0.0607 fold-change vs cycle 0.

For TCCGGA, the binding signal is 0.375 ± 0.0195 fold-change vs cycle 0.

Turning to AACCTG, the binding signal was 0.802 ± 0.0637 fold-change vs cycle 0.

On to AATGAC, for which the binding signal was 1.18 ± 0.09 fold-change vs cycle 0.

Regarding ATCTCG, the binding signal worked out at 0.777 ± 0.0506 fold-change vs cycle 0.

With GGAGAA, the binding signal was 0.849 ± 0.0319 fold-change vs cycle 0.

Turning to AAACGG, the binding signal is 0.53 ± 0.0454 fold-change vs cycle 0.

On to CGAAAG, for which the binding signal is 0.614 ± 0.0288 fold-change vs cycle 0.

With CCAGGA, the binding signal was 0.465 ± 0.017 fold-change vs cycle 0.

Turning to GAGTGA, the binding signal worked out at 0.906 ± 0.0342 fold-change vs cycle 0.

Turning to ATCAGG, the binding signal turned out to be 0.876 ± 0.0408 fold-change vs cycle 0.

For ACCTAA, the binding signal was found to be 1.36 ± 0.0814 fold-change vs cycle 0.

Take TCGCAA: the binding signal was found to be 0.451 ± 0.0135 fold-change vs cycle 0.

Regarding AATTCA, the binding signal is 2.33 ± 0.187 fold-change vs cycle 0.

In the case of AGTATA, the binding signal is 2.16 ± 0.0916 fold-change vs cycle 0.

On to AAGTTC, for which the binding signal came out at 1.29 ± 0.0532 fold-change vs cycle 0.

Take TAAGGA: the binding signal came out at 1.59 ± 0.0522 fold-change vs cycle 0.

In the case of CACCAG, the binding signal was determined as 0.43 ± 0.0196 fold-change vs cycle 0.

Take AACAAA: the binding signal is 1.75 ± 0.107 fold-change vs cycle 0.

Turning to AAAGCG, the binding signal was determined as 0.393 ± 0.0227 fold-change vs cycle 0.

A further assay deals with T2, SALL4 ZFC4 R900W (HT-SELEX) (Mus musculus, UniProt Q8BX22 870-940, R900W).
T2 sequence: T1 sequence with R31W
Put plainly: HT-SELEX; high values mean tight binding. The settings on record: protein: recombinant; vector His6-GST; dsDNA, one strand shown. Put shortly: as §1
For ATTTCC, the binding signal is 1.28 ± 0.0652 fold-change vs cycle 0.

Turning to ATGTCG, the binding signal came out at 0.603 ± 0.00997 fold-change vs cycle 0.

Turning to AGGATC, the binding signal came out at 1.01 ± 0.0497 fold-change vs cycle 0.

In the case of AGGAAG, the binding signal was 1.172 ± 0.0114 fold-change vs cycle 0.

TAAGCA: the binding signal was found to be 1.3 ± 0.0615 fold-change vs cycle 0.

With AGATTA, the binding signal amounted to 2.14 ± 0.14 fold-change vs cycle 0.

For AAGCGT, the binding signal is 0.607 ± 0.0218 fold-change vs cycle 0.

As for GTCACA, the binding signal worked out at 0.804 ± 0.0553 fold-change vs cycle 0.

Regarding AAACAT, the binding signal worked out at 1.88 ± 0.0797 fold-change vs cycle 0.

With GGCTAA, the binding signal came to 0.619 ± 0.0212 fold-change vs cycle 0.

As for ATCGGG, the binding signal is 0.457 ± 0.0142 fold-change vs cycle 0.

Take CTTCCA: the binding signal came to 0.975 ± 0.0211 fold-change vs cycle 0.

With ACAATA, the binding signal came out at 1.92 ± 0.0865 fold-change vs cycle 0.

On to AGATGA, for which the binding signal turned out to be 1.6 ± 0.074 fold-change vs cycle 0.

As to GTGGGA, the binding signal turned out to be 0.478 ± 0.0252 fold-change vs cycle 0.

Turning to ATCAGC, the binding signal amounted to 0.738 ± 0.048 fold-change vs cycle 0.

With ATATTC, the binding signal is 1.95 ± 0.1 fold-change vs cycle 0.

For the sequence CGAAAC, the binding signal came to 0.676 ± 0.0229 fold-change vs cycle 0.

As for CTTATA, the binding signal amounted to 2.09 ± 0.123 fold-change vs cycle 0.

In the case of CGAATC, the binding signal turned out to be 0.742 ± 0.0291 fold-change vs cycle 0.

As to GAGTAA, the binding signal worked out at 1.57 ± 0.0835 fold-change vs cycle 0.

Take TCCGGA: the binding signal was 0.451 ± 0.0492 fold-change vs cycle 0.

Take AACCTG: the binding signal worked out at 0.917 ± 0.053 fold-change vs cycle 0.

As to AATGAC, the binding signal turned out to be 1.36 ± 0.06 fold-change vs cycle 0.

With ATCTCG, the binding signal was 0.837 ± 0.0514 fold-change vs cycle 0.

As to GGAGAA, the binding signal is 0.985 ± 0.0471 fold-change vs cycle 0.

For the sequence AAACGG, the binding signal is 0.652 ± 0.023 fold-change vs cycle 0.

In the case of CGAAAG, the binding signal was found to be 0.735 ± 0.037 fold-change vs cycle 0.

Regarding CCAGGA, the binding signal is 0.546 ± 0.0174 fold-change vs cycle 0.

GAGTGA: the binding signal came out at 1.02 ± 0.0645 fold-change vs cycle 0.

As to ATCAGG, the binding signal was found to be 0.991 ± 0.0415 fold-change vs cycle 0.

ACCTAA: the binding signal was found to be 1.46 ± 0.0702 fold-change vs cycle 0.

Turning to TCGCAA, the binding signal is 0.483 ± 0.00786 fold-change vs cycle 0.

As to AATTCA, the binding signal turned out to be 1.93 ± 0.125 fold-change vs cycle 0.

As to AGTATA, the binding signal came out at 2.13 ± 0.148 fold-change vs cycle 0.

On to AAGTTC, for which the binding signal came to 1.44 ± 0.0457 fold-change vs cycle 0.

As for TAAGGA, the binding signal worked out at 1.71 ± 0.0756 fold-change vs cycle 0.

With CACCAG, the binding signal turned out to be 0.526 ± 0.014 fold-change vs cycle 0.

Regarding AACAAA, the binding signal was found to be 1.8 ± 0.139 fold-change vs cycle 0.

With AAAGCG, the binding signal worked out at 0.489 ± 0.0338 fold-change vs cycle 0.

Another assay has as its target T3, SALL4 ZFC4 G921D (HT-SELEX) (Mus musculus, UniProt Q8BX22 870-940, G921D).
T3 sequence: T1 sequence with G52D
As to the kind of experiment: HT-SELEX; high values mean tight binding. The following applies: protein: recombinant; vector His6-GST; dsDNA, one strand shown. An outline of the steps: as §1
Consider ATTTCC, for which the binding signal came to 1.25 ± 0.0764 fold-change vs cycle 0.

Turning to ATGTCG, the binding signal was determined as 0.73 ± 0.0508 fold-change vs cycle 0.

As to AGGATC, the binding signal worked out at 1.07 ± 0.0215 fold-change vs cycle 0.

Consider AGGAAG, for which the binding signal is 1.11 ± 0.034 fold-change vs cycle 0.

As to TAAGCA, the binding signal is 1.26 ± 0.0364 fold-change vs cycle 0.

Turning to AGATTA, the binding signal is 1.86 ± 0.198 fold-change vs cycle 0.

As for AAGCGT, the binding signal amounted to 0.726 ± 0.0141 fold-change vs cycle 0.

For the sequence GTCACA, the binding signal worked out at 0.861 ± 0.0406 fold-change vs cycle 0.

Take AAACAT: the binding signal came to 1.72 ± 0.14 fold-change vs cycle 0.

For the sequence GGCTAA, the binding signal is 0.728 ± 0.0327 fold-change vs cycle 0.

As to ATCGGG, the binding signal worked out at 0.568 ± 0.0671 fold-change vs cycle 0.

Consider CTTCCA, for which the binding signal came to 1.02 ± 0.0304 fold-change vs cycle 0.

Take ACAATA: the binding signal is 1.71 ± 0.156 fold-change vs cycle 0.

For the sequence AGATGA, the binding signal is 1.46 ± 0.104 fold-change vs cycle 0.

On to GTGGGA, for which the binding signal amounted to 0.567 ± 0.0443 fold-change vs cycle 0.

As to ATCAGC, the binding signal was 0.836 ± 0.0337 fold-change vs cycle 0.

Take ATATTC: the binding signal turned out to be 1.78 ± 0.19 fold-change vs cycle 0.

Regarding CGAAAC, the binding signal is 0.748 ± 0.0402 fold-change vs cycle 0.

Take CTTATA: the binding signal was found to be 1.82 ± 0.197 fold-change vs cycle 0.

With CGAATC, the binding signal was found to be 0.827 ± 0.0621 fold-change vs cycle 0.

For the sequence GAGTAA, the binding signal stood at 1.43 ± 0.106 fold-change vs cycle 0.

For the sequence TCCGGA, the binding signal was 0.552 ± 0.107 fold-change vs cycle 0.

Take AACCTG: the binding signal was 0.952 ± 0.0288 fold-change vs cycle 0.

AATGAC: the binding signal was determined as 1.3 ± 0.105 fold-change vs cycle 0.

For ATCTCG, the binding signal was found to be 0.933 ± 0.0422 fold-change vs cycle 0.

On to GGAGAA, for which the binding signal came to 0.959 ± 0.0602 fold-change vs cycle 0.

As to AAACGG, the binding signal is 0.713 ± 0.0232 fold-change vs cycle 0.

In the case of CGAAAG, the binding signal came to 0.79 ± 0.0572 fold-change vs cycle 0.

As to CCAGGA, the binding signal turned out to be 0.63 ± 0.0152 fold-change vs cycle 0.

On to GAGTGA, for which the binding signal worked out at 1.05 ± 0.0602 fold-change vs cycle 0.

Turning to ATCAGG, the binding signal worked out at 1 ± 0.0437 fold-change vs cycle 0.

For the sequence ACCTAA, the binding signal came out at 1.37 ± 0.0509 fold-change vs cycle 0.

In the case of TCGCAA, the binding signal was 0.616 ± 0.0634 fold-change vs cycle 0.

AATTCA: the binding signal was 1.77 ± 0.161 fold-change vs cycle 0.

As to AGTATA, the binding signal was 1.85 ± 0.204 fold-change vs cycle 0.

Consider AAGTTC, for which the binding signal was found to be 1.36 ± 0.0438 fold-change vs cycle 0.

Consider TAAGGA, for which the binding signal was determined as 1.54 ± 0.114 fold-change vs cycle 0.

Regarding CACCAG, the binding signal was 0.606 ± 0.0242 fold-change vs cycle 0.

On to AACAAA, for which the binding signal came out at 1.64 ± 0.143 fold-change vs cycle 0.

Regarding AAAGCG, the binding signal was found to be 0.601 ± 0.0731 fold-change vs cycle 0.
